Only some compounds are listed: those with a hit (about 2.1% of all), similar ones and a draw of the others.
GALR2 agonist: GALR2 (human) receptor agonism; O43603; GALR2-expressing cells, agonist activation read-out; activation, % (test concentration not listed); 0.48% of 140,000 active; in the data active = activation above about 5%, passing the limit was not always enough;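 also: 0% = vehicle buffer wells and 100% = reference agonist at full effect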
DAT uptake mod: human DAT dopamine uptake with cocaine, either direction; Q01959; LLC-PK1 hDAT cells, [14C]-dopamine uptake with cocaine IC80; actives deviate in either direction; B-score at 10 µM; 1.3% of 110,000 active;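 active = Z score or B-score, a plate-position-corrected score, falls beyond the plate's 99.7% confidence bounds, in either direction; inactive = both scores lie inside the 99.7% bounds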;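 also: scored against the spread of the other compound wells on the same plate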
Target sequence (Q01959 whole entry, looked up): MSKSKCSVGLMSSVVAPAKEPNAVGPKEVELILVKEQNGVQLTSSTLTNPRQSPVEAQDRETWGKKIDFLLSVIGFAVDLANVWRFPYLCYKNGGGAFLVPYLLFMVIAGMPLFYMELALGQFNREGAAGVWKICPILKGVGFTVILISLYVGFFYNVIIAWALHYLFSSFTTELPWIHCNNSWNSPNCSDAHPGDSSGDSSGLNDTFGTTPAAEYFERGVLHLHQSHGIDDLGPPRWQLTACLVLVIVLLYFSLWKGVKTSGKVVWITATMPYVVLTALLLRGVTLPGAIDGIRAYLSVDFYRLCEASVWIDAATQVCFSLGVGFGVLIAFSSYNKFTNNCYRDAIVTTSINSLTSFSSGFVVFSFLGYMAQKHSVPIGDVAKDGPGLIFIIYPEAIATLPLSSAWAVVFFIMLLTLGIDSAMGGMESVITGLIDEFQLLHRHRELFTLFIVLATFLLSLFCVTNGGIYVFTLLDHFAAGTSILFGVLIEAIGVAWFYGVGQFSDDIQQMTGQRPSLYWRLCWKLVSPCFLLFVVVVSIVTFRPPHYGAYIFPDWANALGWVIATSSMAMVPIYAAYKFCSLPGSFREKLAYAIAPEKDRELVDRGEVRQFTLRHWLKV
GALR2 blocker: blocks the human galanin receptor 2. O43603. GALR2-expressing cells, antagonist mode. inhibition, % at 4 µM. 0.39% of 140,000 active;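 also: cells stimulated with galanin 1-16 at roughly its EC80; 0% = agonist challenge control and 100% = basal control without agonist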
S1P2 ag: agonists of human S1P2 receptor | O95136 | S1P2-expressing cell line, agonist reporter read-out | activation, % at 4.5 µM | 0.46% of 97,000 active; in the data active = activation above about 16%;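 also: 0% = vehicle low control and 100% = maximal reference agonist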
S1P2 blocker: antagonists of human S1P2 receptor | 0.21% of 97,000 active | AID 736 | inhibition, % at 5 µM | O95136 | cell-based S1P2 antagonist assay, inhibition at 5 uM; in the data active = inhibition above about 45%;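 also: CRE beta-lactamase reporter cells expressing human S1P2 stimulated with S1P; 0% = agonist at EC80 alone and 100% = agonist plus reference antagonist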
GALR2 blk conf: GALR2 (human) antagonism confirmed; inhibition, % at 4 µM; shares compounds with GALR2 blocker; 60% of 480 active; GALR2-expressing cells, antagonist mode, inhibition;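 also: cells stimulated with galanin at about its EC80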
BLA inhib ctr: beta-lactamase inhibition, GALR2 counterscreen; CHO NFAT-BLA reporter, beta-lactamase FRET, thapsigargin-stimulated; shares compounds with GALR2 blocker; inhibition, % at 4.2 µM; 36% of 480 active;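 active = inhibition above the mean inhibition across tested compounds plus 3 SD, cut at about 27% in these data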;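 also: 0% = 500 nM thapsigargin stimulated wells and 100% = unstimulated BSA only wells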
The depositor's hits bear a star; / = no result shown. Rule as the data show it, unless noted: active = inhibition above about 27%; inactive = the rest.

SMILES	GALR2 agonist	DAT uptake mod	GALR2 blocker	S1P2 ag	S1P2 blocker	GALR2 blk conf	BLA inhib ctr
NCc1ccccc1COc1ccccc1	-1.3	/	11.1	/	/	/	/
O=C(NC(=S)NC1C2CC3CC(C2)CC1C3)C12CC3CC(CC(C3)C1)C2 (configuration not stated)	-1.0	/	0.8	/	/	/	/
COCCn1nnnc1CN(CCc1ccccc1)Cc1cc2ccc(C)cc2[nH]c1=O	-0.5	2.07	-0.6	-5.1	20.3	/	/
CC1=C(C)/C(=N\OS(=O)(=O)c2ccc(C)cc2)C=CC1=O	-0.7	/	85.2*	/	/	70.3*	64.0*
O=C(N/N=C/C(Br)=C\c1ccccc1)c1n[nH]c2c1CCC2	2.5	/	32.8*	-2.3	-8.2	37.5*	60.9*
COc1cc(C2C(N3C(=O)c4ccccc4C3=O)C(=O)N2c2cccc(C)c2)cc(OC)c1OC (configuration not stated)	-0.7	/	1.7	/	/	/	/
COc1ccc(N2C(=O)CSC2c2ccc3c(c2)OCO3)cc1 (configuration not stated)	-1.6	0.112	6.2	-13.2	12.6	/	/
Cc1nn(-c2ccccc2)c2sc(-c3n[nH]c(=S)o3)cc12	-1.6	0.0182	0.5	/	/	/	/
CCCCOc1ccccc1C1C(C(=O)OC)=C(C)N(C)C(C)=C1C(=O)OC	-1.6	0.489	-0.5	-1.1	-20.0	/	/
Cc1nn(C)c(C)c1N1C(=O)c2cccc3c(N)ccc(c23)C1=O	-1.1	/	31.7*	/	/	19.8	24.9
COc1ccc(NC(=O)CSc2nc3sc(C)c(C)c3c(=O)n2Cc2ccco2)cc1	-1.6	2.56	-2.5	-11.8	7.1	/	/
COc1cc(/C=c2/sc3nc(-c4ccccc4)c(-c4ccccc4)n3c2=O)cc(OC)c1OC	-0.2	/	-1.6	/	/	/	/
CCOc1ccc(C(=O)C(CCC(CN(C)C)C(=O)c2ccc(OCC)cc2)CN(C)C)cc1 (configuration not stated)	3.0	/	39.3*	/	/	28.1*	30.4*
Cc1cccc(C(=O)NCCc2csc(C)n2)c1	-1.7	0.131	7.5	-2.6	10.5	/	/
Cn1c(=O)c2c(nc(SCC(=O)Nc3ccccc3)n2C)n(C)c1=O	-0.3	-0.964	27.9*	/	/	8.5	1.4
CCOC(=O)c1cnn(-c2nc(OCC)cc(OCC)n2)c1C	-0.6	/	-2.7	/	/	/	/
CC1=C/C(=N\OS(=O)(=O)c2ccccc2)C(C)=CC1=O	-3.3	-0.0246	63.4*	-4.3	97.9*	74.3*	35.5*
COc1cccc(C(=O)c2sc(NC(C)C)nc2N)c1	-3.4	0.248	39.9*	/	/	9.7	-1.5
COc1cc(Nc2cc(C)nc3ncnn23)cc(OC)c1	-2.0	-0.535	30.2*	/	/	3.8	5.5
Cc1ccc(OCCNS(=O)(=O)c2cccs2)cc1	-3.3	/	-5.9	-8.3	3.3	/	/
C1=C(CCNc2ncnc3c2[nH]c2ccccc23)CCCC1	-0.3	/	47.9*	/	/	60.6*	14.0
N#CC(C#N)=C1C=CC=CN1/C(=C\c1ccco1)C(=O)c1ccc(-c2ccccc2)cc1	0.2	/	28.2*	/	/	40.9*	33.3*
COc1ccc(CCNC(=O)c2ccc(CN3CCC(Cc4ccccc4)CC3)cc2)cc1	-1.5	/	-1.6	/	/	/	/
O=C1CC(c2ccco2)CC(O)=C1C=Nc1cc(Cl)ccc1Cl (configuration not stated)	-1.1	/	5.9	/	/	/	/
CC1CCCCC1NC(=O)CN1C(=O)CSc2cc(S(=O)(=O)N3CCCCCC3)ccc21 (configuration not stated)	-1.4	/	9.9	/	/	/	/
SMILES	GALR2 agonist	DAT uptake mod	GALR2 blocker	S1P2 ag	S1P2 blocker	GALR2 blk conf	BLA inhib ctr
CCCNC(=O)c1ccc2c(c1)ncn2-c1ccccc1OC	-1.2	0.474	27.9*	/	/	13.5	4.7
N#Cc1c(NC(=O)/C=C/c2ccco2)sc2c1CCCC2	5.9*	/	31.0*	/	/	32.3*	64.3*
Clc1ncnc2c1oc1ccccc12	-2.1	-1.14	18.6	-3.0	7.2	/	/
N#CC(C#N)=C1C=CC=CN1/C(=C\c1ccco1)C(=O)c1ccc(Cl)cc1	-0.5	/	67.6*	/	/	60.1*	71.0*
Cc1cc(Nc2ccccc2)nc(NCc2ccccc2)n1	-0.7	/	42.2*	/	/	49.9*	30.7*
OCCCc1nc2n(n1)C(c1ccccc1Cl)C=C(c1cccs1)N2 (configuration not stated)	1.0	0.11	28.0*	-12.9	23.6	17.3	22.8
Cc1ccc(S(=O)(=O)NC(C(=O)Oc2ccc3c(C(F)(F)F)cc(=O)oc3c2)c2ccccc2)cc1 (configuration not stated)	-0.1	/	34.8*	/	/	25.3	30.8*
CCOc1ccccc1NC(=O)CSc1nnc(-c2ccccc2Cl)n1Cc1ccco1	-1.9	1.64	-4.1	-2.7	19.3	/	/
N#Cc1cc(Oc2cccc3cccnc23)c(-n2nnc3ccccc32)cc1C#N	-5.8	-0.0728	39.3*	-5.8	-1.7	18.4	13.5
O=C(Nc1cccc(O)c1)c1ccc(Br)c(S(=O)(=O)N2CCCCC2)c1	-2.5	-0.198	25.8	-5.4	4.4	/	/
CCOC(=O)C(NC(=O)c1ccccc1)(N1CCOCC1)C(F)(F)F (configuration not stated)	-0.4	-0.231	4.2	-0.8	13.4	/	/
Cc1ccc(S(=O)(=O)N2CCN(c3ccc(C(=O)N4CCOCC4)cc3[N+](=O)[O-])CC2)cc1	0.4	/	9.5	/	/	/	/
Cc1ccc2nsnc2c1NC(=O)c1ccc2c(c1)OCCO2	-4.2	-0.845	37.6*	-3.1	-9.2	5.5	4.5
Cn1c(SCC(=O)Nc2cc([N+](=O)[O-])ccc2F)nnc1C(F)(F)F	-0.5	/	13.6	/	/	/	/
Cc1ccccc1CS(=O)(=O)c1nnc([C@H](Cc2ccccc2)NC(=O)OC(C)(C)C)o1	2.9	-0.125	28.0*	-5.2	23.9	32.9*	55.6*
O=C(c1ccc(S(=O)(=O)c2ccc(F)cc2)c([N+](=O)[O-])c1)N1CCCCCC1	-0.6	/	30.7*	/	/	37.4*	14.5
CCC1(C(=O)OC)NC(c2ccco2)C2C(=O)N(c3ccc(C)cc3)C(=O)C21 (configuration not stated)	-2.7	0.563	29.7*	-4.6	0.2	7.4	1.8
O=[N+]([O-])c1ccc(N/N=C/c2c[nH]c3ccccc23)cc1	-4.0	-0.505	35.9*	-11.0	33.8	24.7	30.4*
CC(=O)/C=C/n1c(=S)oc2ccccc21	-1.7	/	42.2*	/	/	77.1*	64.5*
O/N=C/c1cc(Cl)ccc1OCc1cccc2ccccc12	-0.1	-0.418	3.3	3.6	-10.2	/	/
CCn1c(SCC(=O)Nc2ccccc2)nc2c1c(=O)n(C)c(=O)n2C	-0.4	-0.662	10.4	-2.8	-21.4	/	/
Cc1cc(C)c(NC(=O)CSc2nnc(Cc3cccn3C)n2-c2ccc(F)cc2)c(C)c1	-1.4	1.23	-3.7	-9.1	17.5	/	/
COc1ccc(CCNc2ncnc3c2oc2ccccc23)cc1OC	-0.6	-0.818	27.5*	-5.0	67.2*	38.1*	-0.8
CC(C)(C)C(=O)/C(=C\c1ccc([N+](=O)[O-])cc1)n1cncn1	1.4	-0.747	55.9*	-9.4	66.2*	72.6*	56.8*
CCNc1ccc(Br)cc(C(=O)/C=C/c2ccc(Cl)cc2Cl)c1=O	-1.9	-1.09	9.4	-9.5	15.5	/	/

Screening results as filed in PubChem.
